Test results published in publication PMC7862700, “An all-to-all approach to the identification of sequence-specific readers for epigenetic DNA modifications on cytosine”.

Assays:
Assay in all cases: DAPPL (digital affinity profiling via proximity ligation, sequencing); 10 mM Tris-HCl pH 7.5, 50 mM NaCl, 1 mM DTT, 4% glycerol, room temperature, 30 min; GST-TFs on glutathione beads, 16-mer random dsDNA library, 0.1% formaldehyde crosslink after washing; high values mean tight binding
[1] = biological target: T1, FLI1 (Homo sapiens, UniProt Q01543 1-452); conditions: protein: recombinant; tags: N-terminal GST; dsDNA, one strand shown
T1 sequence: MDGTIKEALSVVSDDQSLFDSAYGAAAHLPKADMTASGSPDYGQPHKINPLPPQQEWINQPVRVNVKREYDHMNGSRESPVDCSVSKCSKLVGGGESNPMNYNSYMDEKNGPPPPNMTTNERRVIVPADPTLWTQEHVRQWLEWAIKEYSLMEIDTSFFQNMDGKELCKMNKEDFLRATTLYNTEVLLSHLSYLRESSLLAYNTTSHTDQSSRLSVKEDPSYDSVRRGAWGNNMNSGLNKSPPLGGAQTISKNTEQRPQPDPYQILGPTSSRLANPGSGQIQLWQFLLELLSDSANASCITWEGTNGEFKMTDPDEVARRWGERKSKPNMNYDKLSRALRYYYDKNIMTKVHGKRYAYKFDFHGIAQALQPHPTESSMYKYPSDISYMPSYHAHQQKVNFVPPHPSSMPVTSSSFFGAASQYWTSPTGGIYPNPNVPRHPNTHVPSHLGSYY
Outline: (§1)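 Each value of binding signal is a hexamer's read frequency for a factor divided by the same hexamer's frequency in the tag-only sample. Barcoded, bead-captured GST fusions of human transcription factors made in yeast were pooled with that sample and incubated with 200 nmole of a random double-stranded 16-mer DNA library in Tris/NaCl/DTT/glycerol buffer at room temperature for 30 min. Washing, 0.1% formaldehyde crosslinking, proximity ligation, PCR and Illumina NextSeq500 sequencing followed.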

[2] = biological target: T2, ELK1 (Homo sapiens, UniProt P19419 1-428); conditions: protein: recombinant; tags: N-terminal GST; dsDNA, one strand shown
T2 sequence: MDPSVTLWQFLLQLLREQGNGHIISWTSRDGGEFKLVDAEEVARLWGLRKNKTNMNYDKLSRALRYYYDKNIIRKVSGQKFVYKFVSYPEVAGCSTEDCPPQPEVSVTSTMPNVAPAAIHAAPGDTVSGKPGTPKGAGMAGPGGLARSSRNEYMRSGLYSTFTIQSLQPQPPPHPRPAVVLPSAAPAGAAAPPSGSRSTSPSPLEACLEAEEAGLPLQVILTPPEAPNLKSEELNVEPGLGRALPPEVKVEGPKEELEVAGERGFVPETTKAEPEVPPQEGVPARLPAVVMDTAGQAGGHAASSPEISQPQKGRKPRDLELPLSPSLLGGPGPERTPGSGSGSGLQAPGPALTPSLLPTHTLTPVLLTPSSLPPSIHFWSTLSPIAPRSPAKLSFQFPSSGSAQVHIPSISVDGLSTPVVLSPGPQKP
Outline: as §1

[3] = biological target: T3, GABPA (Homo sapiens, UniProt Q06546 1-454); conditions: protein: recombinant; tags: N-terminal GST; dsDNA, one strand shown
T3 sequence: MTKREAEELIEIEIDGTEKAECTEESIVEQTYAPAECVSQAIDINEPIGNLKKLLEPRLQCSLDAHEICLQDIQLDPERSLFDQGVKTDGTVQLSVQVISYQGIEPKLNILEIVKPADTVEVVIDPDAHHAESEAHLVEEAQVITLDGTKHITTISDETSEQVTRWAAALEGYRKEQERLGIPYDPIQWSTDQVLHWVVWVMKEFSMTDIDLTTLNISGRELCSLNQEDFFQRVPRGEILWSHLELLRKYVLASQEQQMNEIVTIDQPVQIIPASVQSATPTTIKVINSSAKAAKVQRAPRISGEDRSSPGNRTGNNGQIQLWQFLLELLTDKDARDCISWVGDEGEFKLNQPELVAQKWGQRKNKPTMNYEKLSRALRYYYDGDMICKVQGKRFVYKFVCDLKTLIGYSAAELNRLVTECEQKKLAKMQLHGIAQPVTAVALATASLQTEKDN
Outline: as §1

[4] = biological target: T4, ERG (Homo sapiens, UniProt P11308 1-479); conditions: protein: recombinant; tags: N-terminal GST; dsDNA, one strand shown
T4 sequence: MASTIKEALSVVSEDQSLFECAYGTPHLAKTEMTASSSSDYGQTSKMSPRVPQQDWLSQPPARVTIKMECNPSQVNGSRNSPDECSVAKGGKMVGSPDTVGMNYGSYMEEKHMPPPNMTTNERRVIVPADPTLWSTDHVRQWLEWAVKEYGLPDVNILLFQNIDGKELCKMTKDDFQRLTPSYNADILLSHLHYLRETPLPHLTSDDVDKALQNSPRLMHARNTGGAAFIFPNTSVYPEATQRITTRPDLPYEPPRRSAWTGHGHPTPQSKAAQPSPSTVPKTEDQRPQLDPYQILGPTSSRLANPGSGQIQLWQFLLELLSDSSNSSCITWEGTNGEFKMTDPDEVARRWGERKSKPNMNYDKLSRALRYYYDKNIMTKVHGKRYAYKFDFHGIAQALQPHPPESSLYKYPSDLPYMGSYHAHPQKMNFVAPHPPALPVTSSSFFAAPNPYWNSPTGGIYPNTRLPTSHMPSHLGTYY
Outline: as §1

[5] = biological target: ELF1 (Homo sapiens, UniProt P32519 1-619); conditions: protein: recombinant; tags: N-terminal GST; dsDNA, one strand shown
ELF1, sequence (P32519 whole entry): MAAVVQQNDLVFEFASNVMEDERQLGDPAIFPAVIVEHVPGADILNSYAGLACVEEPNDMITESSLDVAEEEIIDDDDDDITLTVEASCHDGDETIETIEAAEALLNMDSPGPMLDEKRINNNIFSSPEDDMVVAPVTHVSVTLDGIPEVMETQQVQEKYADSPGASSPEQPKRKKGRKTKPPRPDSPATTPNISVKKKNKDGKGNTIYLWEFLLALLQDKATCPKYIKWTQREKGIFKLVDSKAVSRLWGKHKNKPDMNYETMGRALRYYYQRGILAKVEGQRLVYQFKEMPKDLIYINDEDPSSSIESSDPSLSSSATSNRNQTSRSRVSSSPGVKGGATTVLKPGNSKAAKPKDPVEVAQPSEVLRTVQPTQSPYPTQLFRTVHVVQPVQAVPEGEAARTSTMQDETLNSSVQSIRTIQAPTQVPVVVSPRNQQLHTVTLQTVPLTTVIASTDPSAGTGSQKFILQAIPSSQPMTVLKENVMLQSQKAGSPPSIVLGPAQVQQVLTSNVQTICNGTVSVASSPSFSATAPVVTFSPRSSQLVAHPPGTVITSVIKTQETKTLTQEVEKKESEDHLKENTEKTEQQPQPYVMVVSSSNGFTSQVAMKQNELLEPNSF
Outline: as §1

[6] = biological target: T5, EHF (Homo sapiens, UniProt Q9NZC4 1-300); conditions: protein: recombinant; tags: N-terminal GST; dsDNA, one strand shown
T5 sequence: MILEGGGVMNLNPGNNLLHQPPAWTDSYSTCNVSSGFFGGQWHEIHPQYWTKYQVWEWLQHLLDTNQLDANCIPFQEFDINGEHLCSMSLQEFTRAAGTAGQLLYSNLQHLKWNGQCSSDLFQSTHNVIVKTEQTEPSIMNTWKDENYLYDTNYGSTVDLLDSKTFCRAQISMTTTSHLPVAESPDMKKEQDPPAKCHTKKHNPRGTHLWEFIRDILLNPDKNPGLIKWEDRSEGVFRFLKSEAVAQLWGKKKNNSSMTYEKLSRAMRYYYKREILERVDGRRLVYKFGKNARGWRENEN
Outline: as §1

[7] = biological target: SPI1 (Homo sapiens, UniProt P17947 1-270); conditions: protein: recombinant; tags: N-terminal GST; dsDNA, one strand shown
Outline: as §1

[8] = biological target: SPIB (Homo sapiens, UniProt Q01892 1-262); conditions: protein: recombinant; tags: N-terminal GST; dsDNA, one strand shown
SPIB, sequence (Q01892 whole entry): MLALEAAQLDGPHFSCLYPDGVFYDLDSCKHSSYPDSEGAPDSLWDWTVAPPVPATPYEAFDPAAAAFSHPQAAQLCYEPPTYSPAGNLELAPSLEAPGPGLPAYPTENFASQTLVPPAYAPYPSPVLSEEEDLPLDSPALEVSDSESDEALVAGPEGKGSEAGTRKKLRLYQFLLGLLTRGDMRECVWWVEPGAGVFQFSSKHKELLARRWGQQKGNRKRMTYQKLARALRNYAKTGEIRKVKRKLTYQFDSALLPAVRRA
Outline: as §1

[9] = biological target: T6, ELK3 (Homo sapiens, UniProt P41970 1-407); conditions: protein: recombinant; tags: N-terminal GST; dsDNA, one strand shown
T6 sequence: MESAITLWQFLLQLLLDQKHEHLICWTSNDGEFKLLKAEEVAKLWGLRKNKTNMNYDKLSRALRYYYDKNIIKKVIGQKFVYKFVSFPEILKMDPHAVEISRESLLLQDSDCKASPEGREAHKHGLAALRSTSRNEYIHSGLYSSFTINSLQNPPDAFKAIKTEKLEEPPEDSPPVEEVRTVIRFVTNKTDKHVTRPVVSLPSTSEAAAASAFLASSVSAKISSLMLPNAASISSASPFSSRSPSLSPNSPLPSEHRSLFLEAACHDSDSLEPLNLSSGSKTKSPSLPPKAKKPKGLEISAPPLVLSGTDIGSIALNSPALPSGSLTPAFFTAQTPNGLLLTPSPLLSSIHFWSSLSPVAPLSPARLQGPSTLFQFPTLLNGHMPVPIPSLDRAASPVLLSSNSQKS
Outline: as §1

[10] = biological target: T7, FEV (Homo sapiens, UniProt Q99581 1-238); conditions: protein: recombinant; tags: N-terminal GST; dsDNA, one strand shown
T7 sequence: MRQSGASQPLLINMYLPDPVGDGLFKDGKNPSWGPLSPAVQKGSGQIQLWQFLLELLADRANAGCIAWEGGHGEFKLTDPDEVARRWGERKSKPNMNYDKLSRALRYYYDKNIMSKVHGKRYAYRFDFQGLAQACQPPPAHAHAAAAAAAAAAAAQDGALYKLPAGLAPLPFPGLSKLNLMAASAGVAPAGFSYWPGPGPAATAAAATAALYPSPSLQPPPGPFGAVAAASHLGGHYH
Outline: as §1

[11] = biological target: ETV5 (Homo sapiens, UniProt P41161 1-510); conditions: protein: recombinant; tags: N-terminal GST; dsDNA, one strand shown
ETV5, sequence (P41161 whole entry): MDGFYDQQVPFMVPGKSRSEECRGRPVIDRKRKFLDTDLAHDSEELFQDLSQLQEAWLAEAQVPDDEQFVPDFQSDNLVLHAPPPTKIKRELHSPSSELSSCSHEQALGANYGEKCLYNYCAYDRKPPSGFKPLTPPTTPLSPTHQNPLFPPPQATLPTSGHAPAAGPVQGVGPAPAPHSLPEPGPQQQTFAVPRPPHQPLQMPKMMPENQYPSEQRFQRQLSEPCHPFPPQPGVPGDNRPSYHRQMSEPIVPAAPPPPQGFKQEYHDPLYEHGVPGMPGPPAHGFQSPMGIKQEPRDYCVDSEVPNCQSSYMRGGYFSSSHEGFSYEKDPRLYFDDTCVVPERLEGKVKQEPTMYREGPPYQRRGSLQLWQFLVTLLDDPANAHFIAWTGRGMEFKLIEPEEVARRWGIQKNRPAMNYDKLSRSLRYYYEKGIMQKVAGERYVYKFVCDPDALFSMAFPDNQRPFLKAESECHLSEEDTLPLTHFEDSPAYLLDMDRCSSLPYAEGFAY
Outline: as §1

[12] = biological target: HSF1 (Homo sapiens, UniProt Q00613 1-529); conditions: protein: recombinant; tags: N-terminal GST; chain copies: 3; dsDNA, one strand shown
HSF1, sequence (Q00613 whole entry): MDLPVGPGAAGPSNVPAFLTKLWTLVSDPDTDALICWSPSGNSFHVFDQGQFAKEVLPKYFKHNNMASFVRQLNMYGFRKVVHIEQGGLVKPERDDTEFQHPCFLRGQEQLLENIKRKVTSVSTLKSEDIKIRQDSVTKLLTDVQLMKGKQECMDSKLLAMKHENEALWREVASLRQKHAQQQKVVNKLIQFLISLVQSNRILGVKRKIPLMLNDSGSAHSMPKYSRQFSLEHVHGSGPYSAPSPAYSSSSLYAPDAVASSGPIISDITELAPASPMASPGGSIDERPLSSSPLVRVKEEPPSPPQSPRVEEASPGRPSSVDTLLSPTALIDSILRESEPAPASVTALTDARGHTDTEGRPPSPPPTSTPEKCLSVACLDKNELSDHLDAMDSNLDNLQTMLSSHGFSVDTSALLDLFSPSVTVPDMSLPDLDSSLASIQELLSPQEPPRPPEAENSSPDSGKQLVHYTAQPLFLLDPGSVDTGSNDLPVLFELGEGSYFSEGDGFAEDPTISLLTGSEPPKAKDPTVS
Outline: as §1

[13] = biological target: T8, SPIC (Homo sapiens, UniProt Q8N5J4 1-248); conditions: protein: recombinant; tags: N-terminal GST; dsDNA, one strand shown
T8 sequence: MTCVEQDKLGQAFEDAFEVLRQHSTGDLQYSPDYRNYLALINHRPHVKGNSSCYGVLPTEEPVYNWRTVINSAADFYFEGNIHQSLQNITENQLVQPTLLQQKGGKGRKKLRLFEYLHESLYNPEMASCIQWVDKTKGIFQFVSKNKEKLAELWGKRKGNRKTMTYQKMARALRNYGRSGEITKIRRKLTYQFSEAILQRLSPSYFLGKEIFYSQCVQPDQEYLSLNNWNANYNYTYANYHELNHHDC
Outline: as §1

[14] = biological target: ELF4 (Homo sapiens, UniProt Q99607 1-663); conditions: protein: recombinant; tags: N-terminal GST; dsDNA, one strand shown
ELF4, sequence (Q99607 whole entry): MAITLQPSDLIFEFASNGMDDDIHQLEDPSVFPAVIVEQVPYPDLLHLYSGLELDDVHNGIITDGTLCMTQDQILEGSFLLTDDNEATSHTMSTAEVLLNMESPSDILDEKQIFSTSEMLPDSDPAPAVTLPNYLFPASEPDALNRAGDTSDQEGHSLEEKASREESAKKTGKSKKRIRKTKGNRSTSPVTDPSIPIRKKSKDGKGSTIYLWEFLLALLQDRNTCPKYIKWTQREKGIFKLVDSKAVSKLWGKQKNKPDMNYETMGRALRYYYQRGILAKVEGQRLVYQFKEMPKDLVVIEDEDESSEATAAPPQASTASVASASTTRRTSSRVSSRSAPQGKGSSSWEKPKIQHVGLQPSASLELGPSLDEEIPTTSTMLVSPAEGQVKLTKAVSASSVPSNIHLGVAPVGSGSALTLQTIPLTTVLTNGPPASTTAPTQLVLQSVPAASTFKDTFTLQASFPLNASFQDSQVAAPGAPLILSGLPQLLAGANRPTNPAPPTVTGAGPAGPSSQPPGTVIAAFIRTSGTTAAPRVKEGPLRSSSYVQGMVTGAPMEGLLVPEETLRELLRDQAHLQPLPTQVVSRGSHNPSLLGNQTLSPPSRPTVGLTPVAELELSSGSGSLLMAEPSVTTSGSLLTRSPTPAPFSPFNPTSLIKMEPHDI
Outline: as §1

[15] = biological target: T9, ELK4 (Homo sapiens, UniProt P28324-2 1-405); conditions: protein: recombinant; tags: N-terminal GST; dsDNA, one strand shown
T9 sequence: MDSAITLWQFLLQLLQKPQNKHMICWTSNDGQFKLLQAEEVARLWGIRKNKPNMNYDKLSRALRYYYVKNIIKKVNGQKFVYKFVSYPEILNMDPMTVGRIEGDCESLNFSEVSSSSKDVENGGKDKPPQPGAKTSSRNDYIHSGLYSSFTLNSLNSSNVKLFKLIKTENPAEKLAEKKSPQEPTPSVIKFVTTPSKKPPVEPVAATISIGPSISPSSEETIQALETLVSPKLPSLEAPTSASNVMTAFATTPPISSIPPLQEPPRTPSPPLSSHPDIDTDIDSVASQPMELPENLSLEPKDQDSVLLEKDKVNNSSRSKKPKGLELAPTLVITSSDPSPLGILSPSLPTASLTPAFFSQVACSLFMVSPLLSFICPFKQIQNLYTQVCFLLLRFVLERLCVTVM
Outline: as §1

[16] = biological target: T10, ETV2 (Homo sapiens, UniProt O00321 1-342); conditions: protein: recombinant; tags: N-terminal GST; dsDNA, one strand shown
T10 sequence: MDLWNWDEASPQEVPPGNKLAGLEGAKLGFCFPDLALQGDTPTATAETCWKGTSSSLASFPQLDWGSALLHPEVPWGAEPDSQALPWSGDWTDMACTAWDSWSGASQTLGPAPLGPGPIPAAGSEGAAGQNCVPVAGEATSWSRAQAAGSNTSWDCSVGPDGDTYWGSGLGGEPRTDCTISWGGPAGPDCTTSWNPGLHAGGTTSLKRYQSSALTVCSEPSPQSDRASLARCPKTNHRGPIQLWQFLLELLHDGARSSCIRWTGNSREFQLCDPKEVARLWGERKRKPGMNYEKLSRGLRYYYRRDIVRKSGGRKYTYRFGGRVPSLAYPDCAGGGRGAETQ
Outline: as §1

[17] = biological target: T11, ELF3 (Homo sapiens, UniProt P78545 1-371); conditions: protein: recombinant; tags: N-terminal GST; dsDNA, one strand shown
T11 sequence: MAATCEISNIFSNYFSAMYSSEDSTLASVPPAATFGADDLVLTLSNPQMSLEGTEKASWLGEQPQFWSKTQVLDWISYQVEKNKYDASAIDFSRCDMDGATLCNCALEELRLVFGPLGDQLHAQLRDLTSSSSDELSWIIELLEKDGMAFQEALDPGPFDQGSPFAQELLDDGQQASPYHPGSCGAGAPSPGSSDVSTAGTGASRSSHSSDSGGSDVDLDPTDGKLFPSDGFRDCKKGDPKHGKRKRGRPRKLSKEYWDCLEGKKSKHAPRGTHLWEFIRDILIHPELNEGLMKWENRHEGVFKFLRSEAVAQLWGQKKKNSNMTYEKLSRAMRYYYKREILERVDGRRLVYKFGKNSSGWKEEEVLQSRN
Outline: as §1

[18] = biological target: CRX (Homo sapiens, UniProt O43186 1-299); conditions: protein: recombinant; tags: N-terminal GST; dsDNA, one strand shown
CRX, sequence (O43186 whole entry): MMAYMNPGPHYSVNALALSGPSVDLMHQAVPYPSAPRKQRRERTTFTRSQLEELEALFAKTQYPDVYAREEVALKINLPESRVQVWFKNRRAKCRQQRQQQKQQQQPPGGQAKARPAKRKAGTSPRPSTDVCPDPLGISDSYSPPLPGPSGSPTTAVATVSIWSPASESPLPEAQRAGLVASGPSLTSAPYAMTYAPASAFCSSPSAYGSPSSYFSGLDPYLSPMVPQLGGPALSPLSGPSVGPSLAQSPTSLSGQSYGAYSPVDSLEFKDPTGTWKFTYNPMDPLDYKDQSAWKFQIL
Outline: as §1

[19] = biological target: ETV1 (Homo sapiens, UniProt P50549 1-477); conditions: protein: recombinant; tags: N-terminal GST; dsDNA, one strand shown
ETV1, sequence (P50549 whole entry): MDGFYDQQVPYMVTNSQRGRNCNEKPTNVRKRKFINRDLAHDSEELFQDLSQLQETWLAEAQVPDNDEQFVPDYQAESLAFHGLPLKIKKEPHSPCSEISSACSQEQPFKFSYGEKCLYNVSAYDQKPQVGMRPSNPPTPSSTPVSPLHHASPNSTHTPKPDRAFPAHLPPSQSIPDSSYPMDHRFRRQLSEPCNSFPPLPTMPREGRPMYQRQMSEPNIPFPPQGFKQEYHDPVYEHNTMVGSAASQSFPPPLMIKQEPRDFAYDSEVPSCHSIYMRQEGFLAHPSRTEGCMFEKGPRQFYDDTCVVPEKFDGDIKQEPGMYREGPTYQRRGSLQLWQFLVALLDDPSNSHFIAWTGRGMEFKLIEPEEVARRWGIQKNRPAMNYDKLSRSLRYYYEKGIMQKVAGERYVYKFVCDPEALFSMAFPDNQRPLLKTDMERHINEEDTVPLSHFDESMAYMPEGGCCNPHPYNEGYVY
Outline: as §1

TATAGC
binding signal [1]: 1.2 fold enrichment (6-mer frequency, TF over GST control)
binding signal [2]: 1.22 fold enrichment (6-mer frequency, TF over GST control)
binding signal [3]: 1.26 fold enrichment (6-mer frequency, TF over GST control)
binding signal [4]: 1.2 fold enrichment (6-mer frequency, TF over GST control)
binding signal [5]: 1.21 fold enrichment (6-mer frequency, TF over GST control)
binding signal [6]: 1.17 fold enrichment (6-mer frequency, TF over GST control)
binding signal [7]: 1.16 fold enrichment (6-mer frequency, TF over GST control)
binding signal [8]: 1.18 fold enrichment (6-mer frequency, TF over GST control)
binding signal [9]: 1.1 fold enrichment (6-mer frequency, TF over GST control)
binding signal [10]: 1.19 fold enrichment (6-mer frequency, TF over GST control)
binding signal [11]: 1.37 fold enrichment (6-mer frequency, TF over GST control)
binding signal [12]: 1.17 fold enrichment (6-mer frequency, TF over GST control)
binding signal [13]: 1.31 fold enrichment (6-mer frequency, TF over GST control)
binding signal [14]: 1.15 fold enrichment (6-mer frequency, TF over GST control)
binding signal [15]: 1.29 fold enrichment (6-mer frequency, TF over GST control)
binding signal [16]: 1.13 fold enrichment (6-mer frequency, TF over GST control)
binding signal [17]: 1.27 fold enrichment (6-mer frequency, TF over GST control)
binding signal [18]: 1.44 fold enrichment (6-mer frequency, TF over GST control)
binding signal [19]: 1.13 fold enrichment (6-mer frequency, TF over GST control)
